In the library only some 19% were active in any assay of this set; here they are far more common.
Pf growth 48h = P. falciparum growth inhibition at 48 hours (one generation); P. falciparum luciferase growth in erythrocytes, 48 h; Potency, µM (top dose mostly 28.7 µM), most hits filed as inhibitors; hit rate 5.9% among 310,000; AID 504832
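Luminescence readout; reporter = integrated firefly luciferase in P. falciparum. RBC culture at 2% hematocrit, 0.1% parasitemia final, 37 C/5% CO2; decreased signal taken as growth inhibition.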
CHX counter = counter-screen for Shiga toxin inhibitors: cycloheximide protein synthesis inhibition; cell reporter, cycloheximide protein synthesis inhibition counterscreen; max response, %; hit rate 12% among 300,000; AID 2314; in the data active = max response mostly above about 13%, no sharp cut-off; inactive = mostly below about 14%; note: read at 38.3 µM for the half of the compounds with a filed dose
Lassa entry inh = Lassa virus entry inhibition; Lassa virus pseudotype entry inhibition, cell reporter; Potency, µM (highest dose often 37.9 µM), hits mostly inhibitors; hit rate 1.2% among 300,000; calls by dose curve; tested in HEK293 cells; note: nearly all actives have a fitted effect of over 50% in size
Pf growth 96h = P. falciparum growth inhibition at 96 hours; hit rate 6.9% among 320,000; P. falciparum luciferase reporter growth, 96 h; Potency, µM (titrated, usually from 28.7 µM), actives largely listed as inhibitors; AID 504834
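Infected RBCs, 2% Hct / 0.05% parasitemia final; luciferase-reporter P. falciparum; cpd 96 h, 37 C, 5% CO2; luciferase detection reagent; luminescence.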
Shiga toxin inh = inhibitors of Shiga toxin in Vero cells; hit rate 9.2% among 290,000; Vero cells, Shiga toxin protein synthesis inhibition reporter; inhibition, % at 38.7 µM; AID 2315; in the data active = inhibition mostly above about 28%, no sharp cut-off; inactive = mostly below about 43%
MARV entry inh = Marburg virus entry inhibition; Marburg virus pseudotyped entry inhibition, cell reporter; Potency, µM (series often up to 37.8 µM), hits mostly inhibitors; hit rate 1.8% among 300,000; AID 540276; calls by dose curve; tested in HEK293 cells
Each line names hits and unclear results; the compound was inactive in the other large screens. Unless noted, calls come from the whole dose curve; as a rule, active = well fitted inhibition curve with a large enough effect; inconclusive = small, poorly fitted or top-dose-only effect, or another doubt; inactive = no such curve, though single readings can be large or run the other way.

N#C/C(=C\c1ccc(OC(=O)c2ccc(Cl)s2)cc1)c1nc2ccccc2[nH]1	CHX counter 50, Pf growth 96h inconclusive, Shiga toxin inh 17, MARV entry inh inconclusive
Cc1cccc(-n2c(C)cc(C=C(C#N)C#N)c2C)c1	Pf growth 96h inconclusive
COc1ccccc1NS(=O)(=O)c1cc(C(=O)NCC(c2cccs2)N2CCOCC2)ccc1C (stereo unspecified)	Pf growth 48h inconclusive, Pf growth 96h inconclusive, MARV entry inh inconclusive (no result: CHX counter, Shiga toxin inh)
COc1cccc(C(=O)Nc2cccc(C(=O)N3CCOCC3)c2)c1	MARV entry inh inconclusive (no result: Pf growth 96h)
Cc1c(CCOC(=O)C23CC4CC(CC(C4)C2)C3)sc[n+]1Cc1ccccc1	Pf growth 48h 3.3µM
Cc1cc(=O)oc2cc(OCC(=O)N3CCN(C(=O)C4COc5ccccc5O4)CC3)c(Cl)cc12 (stereo unspecified)	Pf growth 96h 13µM (no result: Lassa entry inh, MARV entry inh)
CCOc1ccc(/C=C2/Sc3ccc(C(=O)N4CCOCC4)cc3N(C)C2=O)cc1OC	Pf growth 48h 9.28µM, Lassa entry inh inconclusive, MARV entry inh inconclusive
Cc1ccc(/C=C2/C(=O)C3(C)CCC2C3(C)C)cc1 (stereo unspecified)	none (no result: CHX counter, Lassa entry inh, Shiga toxin inh, MARV entry inh)
CCN1CCN(c2cc(N3CCc4ccccc4C3)c(F)cc2[N+](=O)[O-])CC1	Pf growth 48h inconclusive, Lassa entry inh inconclusive, MARV entry inh 14µM
Cn1cnc(S(=O)(=O)Nc2ccc(C(F)(F)F)cc2)c1	MARV entry inh inconclusive
Cc1cc(C)nc(NS(=O)(=O)c2ccc(NC(=O)c3ccc4c(c3)OCO4)cc2)n1	Pf growth 96h inconclusive
C/C(=N\NC(=S)NCc1ccccc1)c1cccs1	CHX counter 35, Pf growth 96h inconclusive, Shiga toxin inh 135
COc1ccc(CNc2cc(C)ccn2)c(O)c1	CHX counter 25, Lassa entry inh inconclusive, Shiga toxin inh 79 (no result: Pf growth 48h)
C=CCNC(=S)N1CCN(CCNC2=CC(=O)CC(C)(C)C2)CC1	Pf growth 96h inconclusive
O=C(c1cccc(F)c1)N1CCc2ccccc21	none (no result: Pf growth 96h)
O=C(NCc1ccccc1Cl)C1CCC(CNc2c(N3CCOCC3)c(=O)c2=O)CC1 (stereo unspecified)	none
COc1ccccc1OCCCOc1c(Cl)cc(C)cc1Cl	CHX counter 15
CCc1noc(C)c1C(=O)N1CCCSC1=Nc1ccccc1	Pf growth 48h inconclusive (no result: CHX counter, Shiga toxin inh)
CCOC(=O)/C=C/C(=O)OCC(=O)NCc1ccccc1	CHX counter 16, Pf growth 96h inconclusive
O=C1N/C(=N\N=C\c2cccnc2)SC1Cc1ccc(SC(F)F)cc1 (stereo unspecified)	Pf growth 48h 3.3µM, Lassa entry inh inconclusive, MARV entry inh inconclusive (no result: Pf growth 96h)
COc1ccc(N2CCN(C(=O)c3cc(-c4cccs4)nc4ccccc34)CC2)cc1	Pf growth 48h inconclusive, Pf growth 96h inconclusive, MARV entry inh 11µM (no result: Lassa entry inh)
O=S(=O)(Nc1ccc(N2CCOCC2)cc1)c1cccs1	none
O=c1[nH]c(=S)[nH]c(-c2ccccc2)c1Cc1c(O)ccc2ccccc12	none (no result: Pf growth 48h, CHX counter, Pf growth 96h, Shiga toxin inh)
CC1=C(C(=O)OC(C)(C)C)C(c2ccco2)C(C#N)=C(N)O1 (stereo unspecified)	Pf growth 96h 2.1µM
Cc1ccc(CCNC(=O)CS(=O)Cc2nc(-c3cccs3)oc2C)cc1 (stereo unspecified)	none (no result: Lassa entry inh, MARV entry inh)
O=C1c2ccccc2NC(c2ccc(-c3ccc(Br)cc3)o2)N1O (stereo unspecified)	Pf growth 48h inconclusive, MARV entry inh inconclusive
CCn1c(=S)sc2c(=O)n(-c3ccccc3)c(=S)[nH]c21	MARV entry inh inconclusive
CC1=C(C(=O)NCc2cccc(F)c2)C2(CCCCCC2)OC1=O	none (no result: Pf growth 48h, CHX counter, Pf growth 96h, Shiga toxin inh, MARV entry inh)
CCC(C)(C(=O)NC1CCCC1)N(Cc1cccs1)C(=O)c1ccccn1 (stereo unspecified)	Pf growth 96h 2.9µM
O=C(CC(=O)c1ccccc1)Nc1cccnc1	CHX counter 24
COc1ccc(CNC(=O)CCSc2ccc(F)cc2)cc1OC	none
COc1cc(CNCc2cccs2)ccc1OCc1cccs1	Pf growth 48h inconclusive, Pf growth 96h inconclusive, MARV entry inh inconclusive
O=C(CSc1ncc(-c2ccccc2)[nH]1)Nc1ccccc1F	CHX counter 40, Shiga toxin inh 72
O=C(N/N=C/c1cccc(Cl)c1)c1c(O)c2c([nH]c1=O)CCCC2	CHX counter 18, MARV entry inh inconclusive
O=C(COc1ccccc1)NCC(=O)NC1=NCCS1	none
Cc1cccc(NC(=O)c2ccc(NS(=O)(=O)c3c(C)noc3C)cc2)c1	none
CN(C)c1cccc(N(C)C)c1CNC(=O)NC(=O)c1c(F)cccc1F	none (no result: Lassa entry inh, MARV entry inh)
CC(CC(=O)N1CCc2ccccc21)n1cccn1 (stereo unspecified)	CHX counter 27, Pf growth 96h inconclusive (no result: Lassa entry inh, MARV entry inh)
CC(=O)Nc1ccc(C(=O)NCC(=O)OCc2c(F)cccc2Cl)cc1	Pf growth 96h inconclusive
Cc1cccc(C(=O)Nc2ccnc(-c3cccnc3)n2)c1	Pf growth 96h inconclusive (no result: Lassa entry inh, MARV entry inh)
N#CC(C#N)=C1C=CC=CN1/C(=C\c1ccco1)C(=O)c1ccccc1	Pf growth 48h inconclusive, Lassa entry inh inconclusive, Pf growth 96h inconclusive, MARV entry inh 25.1µM
Cc1ccc(OCC(=O)Nc2ccccc2F)cc1C	CHX counter 36, Lassa entry inh inconclusive, Pf growth 96h inconclusive, Shiga toxin inh 81
O=C(CSc1ncccc1-c1nc2ccccc2[nH]1)N1CCc2ccccc21	CHX counter 85, MARV entry inh inconclusive
CCCCCC(=O)c1c(C)[nH]c(C(=O)OCC)c1C	Pf growth 48h inconclusive, CHX counter 17, Pf growth 96h inconclusive, Shiga toxin inh 104
Cc1nnsc1C(=O)NC1CCCc2c1cnn2-c1ccc(C(C)(C)C)cc1 (stereo unspecified)	Pf growth 48h inconclusive, Pf growth 96h inconclusive (no result: Lassa entry inh, MARV entry inh)
CSc1cccc(NC(=O)c2cnn3ccccc23)c1	CHX counter 45, Lassa entry inh inconclusive, Shiga toxin inh 76, MARV entry inh inconclusive
CCCCCC(=O)NC(NC(=S)N1CCOCC1)C(Cl)(Cl)Cl (stereo unspecified)	Pf growth 48h 8.28µM
COc1ccc2c(c1)CCC1C2CC[C@@]2(C)C1CC[C@@H]2NCCCCCCN1C(=O)CCC1=O (stereo partly specified)	Lassa entry inh 13µM, MARV entry inh inconclusive (no result: Pf growth 48h, CHX counter, Pf growth 96h, Shiga toxin inh)
Cc1cccc(NC(=O)C2(C)CC3c4ccccc4C2c2ccccc23)c1C (stereo unspecified)	Lassa entry inh inconclusive, Pf growth 96h inconclusive, MARV entry inh inconclusive
CCS(=O)(=O)c1ccc(N=Nc2ccc(O)c3ncccc23)c(OC)c1	Pf growth 48h inconclusive, Lassa entry inh inconclusive, Pf growth 96h inconclusive, MARV entry inh inconclusive
OC1(c2cccc(C(F)(F)F)c2)CCN(c2ccc(-c3ccccc3)nn2)CC1	CHX counter 38.0, Lassa entry inh inconclusive, Pf growth 96h 3.7µM, Shiga toxin inh 67.5
Cc1nc(C(F)(F)F)ccc1C(=O)Nc1ccc(C(F)(F)F)cn1	none
CCN(CC)S(=O)(=O)c1ccc(N2CCCC2)c(NC(=O)c2ccncc2)c1	none (no result: Lassa entry inh, MARV entry inh)
Cc1cccc(-n2ncc3c2CCCC3NC(=O)CC(F)(F)F)c1C (stereo unspecified)	MARV entry inh inconclusive
Cc1ccc(C)c2[nH]c(=O)c(CN(Cc3cccs3)C(=S)NCc3ccco3)cc12	Pf growth 48h 10µM

Screens deposited in PubChem by National Center for Advancing Translational Sciences (NCATS).
